# Peg3 promoter – Peg3 promoter activity inhibition | HeLa PEG-Prom luciferase reporter, luminescence, overnight | inhibition, % at 20 µM | 360,000 compounds, 1.7% hits | AID 588405;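 active = inhibition of at least 50% at 20 µM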
# PAX8 inh HTS – inhibitors of PAX8 transcriptional activity in RMG-I cells; RMG-I TPO-luciferase reporter, SteadyGlo, 24 h; inhibition, % at 12.6 µM; 360,000 compounds, 1.2% hits; AID 652154;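 active = mean replicate inhibition at least 60% with every replicate also reaching 60%; inconclusive = only one of the two criteria is met; inactive = mean below 60% and not all replicates reaching 60%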;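 note: luciferase light reporting Pax8 driven TPO promoter activity; plate controls were median of neutral control wells for no effect and mitoxantrone controls for full effect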
# HIF-2a block – HIF-2a inhibition; 360,000 compounds, 0.72% hits; inhibition, % at 18.8 µM; AID 624352; 786-0 RCC cells HIF-2a reporter, luciferase luminescence, overnight;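 active = inhibition of the luminescence signal of 40% or more relative to plate controls, in a single-dose primary screen at 18.75 µM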
# EBV LMP1 NFkB – inhibitors of Epstein-Barr LMP1-induced NF-kappaB reporter; LMP1-induced NF-kappaB luciferase reporter cells, luminescence; inhibition, % at 12.5 µM; 350,000 compounds, 0.69% hits; in the data active = inhibition above about 41%; inconclusive = no clear call, values can overlap the other calls;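 note: 0% = neutral control wells and 100% = reference inhibitor control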
# Shn3 inh set2 – Schnurri-3 reporter inhibition in Clone20 osteoblasts; Clone20 osteoblast Shn3 3'UTR firefly luciferase, 24 h; inhibition, % at 12.5 µM; 360,000 compounds, 0.52% hits;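 active = mean inhibition of at least 75% with every replicate also reaching 75%; inconclusive = mean inhibition at least 75% but some replicate below; inactive = mean inhibition below 75%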;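 note: 0% = median of neutral control wells and 100% = pilot-screen positive control compound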
# MITF TRPM1 inh – MITF TRPM1 promoter inhibition in SK-MEL-5 cells; SK-MEL-5 TRPM1 promoter luciferase, 24 h; inhibition, % at 12.5 µM; 330,000 compounds, 0.83% hits; AID 488899;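 active = mean inhibition across replicates of 60% or more, whatever share of single replicates reaches that level; inconclusive = some that reach 60%, reason not given; inactive = mean inhibition across replicates below 60%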
# * marks the source's active call; other numbers are inactive results; ? = inconclusive; nt = no result given; ! = not active in a repeat. This is a sample that favours compounds with a hit; in the whole collection about 2.8% have one here.
SMILES,Peg3 promoter,PAX8 inh HTS,HIF-2a block,EBV LMP1 NFkB,Shn3 inh set2,MITF TRPM1 inh
COc1ccc(CN2C[C@H](C)[C@@H](OC)CN(C)C(=O)c3ccc(NC(=O)c4nc5ccccc5s4)cc3OC[C@@H]2C)cc1,nt,74*,nt,nt,nt,nt
Cc1cc(C(=O)CCl)c(C)n1-c1cccc([N+](=O)[O-])c1,105*,22,7,11,26,41
NCC12CC3CC(C1)CC(c1ccc(Br)cc1)(C3)C2,104*,17,-16,1,48,-7
Fc1ccc(C2=Nc3cccc4cccc(c34)N2)cc1,21,5,21,-11,-7,1
C=C(C)[C@@H]1CCC2(C(=O)O)CC[C@]3(C)[C@H](CC[C@@H]4[C@@]5(C)CCC(=O)C(C)(C)[C@@H]5CC[C@]43C)[C@@H]12 (some centres undefined),8,-5,8,49*,-18,10
COCCN(C[C@H]1[C@H](c2ccccc2)[C@H](CO)N1C(C)=O)C(=O)c1ccncc1,nt,3,nt,nt,nt,nt
CN(C)CCCN(C(=O)c1ccc([N+](=O)[O-])s1)c1nc2cc3c(cc2s1)OCCO3,-64,-22,17,-12,20,67*
Cc1ccc(S(=O)(=O)/N=C2/C=C(Sc3ncn[nH]3)C(=O)c3ccccc32)cc1,106*,nt,98*,64*,98*,91*
Cc1cccc(N2CCN(CCCNC(=O)C3CCCN(c4ncnc5c4nc4n5CCCCC4)C3)CC2C)c1 (centres undefined),60*,52,12,3,55,37
Cc1ccc(S(=O)(=O)Nc2ccc3c(c2)C(=O)N([C@@H](C)CO)C[C@H](C)[C@@H](CN(C)C(=O)CCC(F)(F)F)OCCCC[C@H](C)O3)cc1,nt,9,nt,nt,nt,nt
CC(C)C#Cc1ccc([C@H]2[C@H]3CN(S(=O)(=O)Cc4ccccc4)CCCCN3[C@H]2CO)cc1,nt,10,nt,nt,nt,nt
CCOC(=O)N(O)c1ccc(C=Cc2ccccc2)cc1,-81,-71,-25,86*,29,-56
COc1cc2c(cc1[N+](=O)[O-])-c1ccc([N+](=O)[O-])cc1C2=NO,52*,1,-38,-6,-25,nt
CC(C)NC(=O)Nc1cccc2c1O[C@H](CN(C)CC1CCCCC1)[C@@H](C)CN([C@H](C)CO)C2=O,nt,-6,nt,nt,nt,nt
Cc1ccc(C(=O)c2cc([N+](=O)[O-])ccc2N2CCCCC2)cc1,11,88*,29,-6,6,30
COc1ccc([Si](C)(C)[C@@H]2[C@@H](CCO)O[C@]3(C(=O)N(Cc4ccccc4)c4ccc(N5CCOC5=O)cc43)[C@H]2C)cc1,nt,42,nt,nt,nt,nt
C[C@@H]1CN([C@@H](C)CO)C(=O)c2cc(N(C)C)ccc2O[C@@H](C)CCCCO[C@@H]1CN(C)C(=O)Nc1ccccc1,nt,1,nt,nt,nt,nt
C[C@@H]1CN([C@H](C)CO)C(=O)c2cc(NS(=O)(=O)c3ccc(Cl)cc3)ccc2O[C@@H](C)CCCCO[C@@H]1CN(C)Cc1ccc(C(F)(F)F)cc1,nt,5,nt,nt,nt,nt
CN[C@H]1CCc2cc(OC)c(OC)c(OC)c2-c2ccc(OC)c(=O)cc21,-55,90*,19,-12,-7,40
c1ccc(CNc2nc(-c3cccnc3)nc3ccccc23)cc1,19,9,1,-2,8,-11
COc1ccc(C(=O)Cn2nc(CNc3ccc(Br)cc3)[n+]3c2CCCCC3)cc1,8,?,19,-6,-36,30
CCn1c2ccccc2c2cc(CNCc3ccc(OC)cc3OC)ccc21,114*,18,17,10,81,22
CCN(Cc1ccccc1)C(=O)CN1C(=O)NC2(CC(C)CC(C)(C)C2)C1=O (centres undefined),3,9,18,10,-12,0
O=[N+]([O-])c1ccccc1S(=O)(=O)Oc1ccccc1/C=N/n1cnnc1,3,98*,0,-7,-8,6
CCCN1C[C@@H](C)[C@H](OC)CN(C)C(=O)c2ccc(NC(=O)c3cccc(F)c3)cc2OC[C@@H]1C,nt,-13,nt,nt,nt,nt
SMILES,Peg3 promoter,PAX8 inh HTS,HIF-2a block,EBV LMP1 NFkB,Shn3 inh set2,MITF TRPM1 inh
FC(F)(F)c1ccccc1-n1ccnc1,10,5,-6,-6,-30,1
CNC[C@H]1Oc2c(NC(=O)c3nc4ccccc4s3)cccc2C(=O)N([C@H](C)CO)C[C@@H]1C,nt,61*,nt,nt,nt,nt
O=C(N/N=C/c1cc([N+](=O)[O-])ccc1O)c1cccc2ccccc12,23,69*,8,5,69,42
C[C@@H]1CN([C@H](C)CO)C(=O)c2cc(NS(=O)(=O)c3ccc(F)cc3)ccc2O[C@@H](C)CCCCO[C@H]1CN(C)C(=O)Nc1ccc(F)cc1,nt,21,nt,nt,nt,nt
COc1ccc(C#Cc2ccc3c(c2)[C@]2(C(=O)N3)[C@H](c3ccc(OCCO)cc3)N3[C@H](c4ccccc4)[C@H](c4ccccc4)OC(=O)[C@H]3[C@@H]2C(N)=O)cc1,nt,73*,nt,nt,nt,nt
Cc1cccc(C)c1NC(=O)CN(C)CC(=O)Nc1ccccc1Oc1ccccc1,13,7,20,63*,0,-2
CCCCCCCCNC(=O)c1cnccn1,-16,98*,-25,2,12,2
S=C(Nc1ccccc1)N1CCCCCC1,20,-16,8,1,9,7
CN1c2ccc(-c3ccccc3F)cc2[C@H]2[C@H](CCN2S(=O)(=O)c2ccccc2F)[C@H]1CO,nt,17,nt,nt,nt,nt
O=C(c1ccc2c(c1)C(=O)N(CCCO)C2=O)c1ccc2c(c1)C(=O)N(CCCO)C2=O,10,nt,6,3,15,2
CC1CCC(C(C)C)C(OC(=O)COC(=O)c2ccc(N)cc2)C1 (centres undefined),12,10,20,10,1,14
COc1cccc(/C=C2\SC(=S)N(CCCC(=O)N3CCCCC3CCO)C2=O)c1 (centres undefined),64*,67*,69*,4,12,29
CCCCCC(O)CCCC(=O)O (centres undefined),6,-11,11,5,-25,-6
CO[C@@H]1CN(C)C(=O)c2ccc(NS(C)(=O)=O)cc2OC[C@@H](C)N(CC2CC2)C[C@H]1C,nt,-17,nt,nt,nt,nt
CCOC(=O)OC(C)OC(=O)[C@@H]1N2C(=O)[C@@H](NC(=O)[C@H](N)c3ccccc3)[C@H]2SC1(C)C (some centres undefined),8,-8,2,56*,9,0
COc1ccc(COCC23N=C4SCCCN4[C@H](c4ccccc4O2)[C@H]3CO)cc1,nt,-7,nt,nt,nt,nt
CO[C@H]1CN(C)C(=O)c2cc(NS(C)(=O)=O)ccc2OC[C@H](C)N(Cc2ccccc2)C[C@H]1C,nt,10,nt,nt,nt,nt
CNC[C@@H]1Oc2ccc(NC(=O)C3CC3)cc2C(=O)N([C@H](C)CO)C[C@@H]1C,nt,9,nt,nt,nt,nt
Cc1ccc(S(=O)(=O)N(C)C[C@H]2OCCCC[C@H](C)Oc3ccc(NS(=O)(=O)c4ccc(Cl)cc4)cc3C(=O)N([C@H](C)CO)C[C@@H]2C)cc1,nt,81*,nt,nt,nt,nt

# From PubChem
